Inconclusive results are not listed. The source made the active and inactive calls. Unless noted, calls follow the shape of the dose curve; as a rule, active = well fitted curve in the direction sought with a large enough effect; inconclusive = small, poorly fitted or top-dose-only effect, or another doubt; inactive = no such curve, though single readings can be large; an effect the other way counts as inactive or inconclusive.
Key:
[1] = qHTS assay for small molecule antagonists of peroxisome proliferator-activated receptor delta signaling (AID 588535); settings: HEK293T PPARd-UAS-bla, beta-lactamase FRET ratio, 18 h; 460 nm channel;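 also: cells co-treated with a PPAR-delta agonist as stimulator during compound exposure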
How it was run: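 Reporter: UAS-bla under PPAR-delta response element, HEK293T host. Medium: 2% charcoal/dextran FBS. Dosing: titration, 18 hrs, 37 C. Detection: CCF4, 2 hrs RT, 405 ex/460 and 530 em.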

[2] = biological target: Peroxisome proliferator-activated receptor gamma (Homo sapiens) (UniProt P37231); experiment: qHTS assay for small molecule agonists of peroxisome proliferator-activated receptor gamma signaling (AID 588536; active = well fitted curve in the direction sought with a large enough effect in the signal ratio, with a control signal flat, not every such curve was filed as active; the % refers to the signal ratio;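 also: 0% = DMSO basal wells and 100% = rosiglitazone at 2 µM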); settings: HEK293 PPARg-UAS-bla, beta-lactamase ratio, 16 h, percent of rosiglitazone response, DMSO as zero; series mostly up to 76.7 µM
How it was run: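 GeneBLAzer PPAR-gamma-UAS-bla HEK293 cells in 1% charcoal/dextran-treated FBS medium were treated 16 h at 37 C with compounds. Beta-lactamase activity was read by CCF4 ratio (460/530 nm). Response was normalized to 2 uM rosiglitazone (100%) and DMSO, then Hill-fitted for EC50 and efficacy.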

[3] = biological target: Peroxisome proliferator-activated receptor gamma (Homo sapiens) (UniProt P37231); experiment: qHTS assay for small molecule antagonists of peroxisome proliferator-activated receptor gamma signaling (AID 588537; active = well fitted inhibition curve with a large enough effect in the signal ratio, with a control signal flat, not every such curve was filed as active; the % refers to the signal ratio; also: potency is read from the fitted curve at half-maximal effect); settings: HEK293 PPARg-UAS-bla, beta-lactamase ratio, antagonist mode; series mostly up to 76.8 µM
How it was run: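 We seeded GeneBLAzer HEK293 reporter cells at 3000 per well, allowed 6-6.5 h attachment at 37 C, then co-treated with test compound titrations and 50 nM rosiglitazone overnight (16 h). Inhibition was quantified from 460/530 nm emission ratios.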

[4] = biological target: Vitamin D3 receptor (Homo sapiens) (UniProt P11473); experiment: qHTS assay for small molecule antagonists of vitamin D receptor signaling (AID 588541; calls by dose curve;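 also: receptor activated by calcitriol during compound treatment; % is scaled to controls: 0 for no effect and ±100 for the full control effect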); settings: HEK293T VDR-UAS-bla, beta-lactamase ratio, antagonist mode; series mostly up to 76.7 µM
How it was run: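 VDR-UAS-bla HEK293T cells (2000/well, 2% charcoal-stripped FBS) were treated with titrated compounds plus 1-alpha,25-dihydroxyvitamin D3 (50 nM or 3 nM final) for 16 h at 37 C. CCF4 beta-lactamase fluorescence was read; Hill fits gave IC50.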

[5] = biological target: Vitamin D3 receptor (Homo sapiens) (UniProt P11473); experiment: qHTS assay for small molecule agonists of vitamin D receptor signaling (AID 588543; calls by dose curve;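 also: 0% = DMSO basal and 100% = reference agonist control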); settings: HEK293T VDR-UAS-bla, beta-lactamase ratio, 16 h; series mostly up to 76.8 µM
How it was run: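 β-lactamase reporter, VDR-UAS-bla HEK293T, agonist mode. Cells plated 5 h at 37 °C, compound titration 16 h at 37 °C, CCF4 dye 2 h RT, ratio 460/530 nm. Hill fit → EC50, efficacy vs 50 nM 1α,25-(OH)2D3.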

[6] = qHTS assay for small molecule agonists of retinoid X receptor alpha signaling (AID 588544; calls by dose curve;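 as to activation: 0% = DMSO basal wells and 100% = reference agonist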); settings: HEK293T RXRa-UAS-bla, beta-lactamase reporter, 18 h; 530 nm emission
[7] = biological target: Retinoic acid receptor RXR-alpha (Homo sapiens) (UniProt P19793); experiment: as above; settings: HEK293T RXRa-UAS-bla, beta-lactamase reporter, 18 h; series mostly up to 76.7 µM
[8] = biological target: Thyroid hormone receptor beta (Homo sapiens) (UniProt P10828); experiment: qHTS assay for small molecule agonists of thyroid hormone receptor beta signaling (AID 588545; calls by dose curve; also: potency is read from the fitted curve at half-maximal effect); settings: TR-UAS-bla GripTite HEK 293, beta-lactamase ratio, agonist mode, 18 h; series mostly up to 76.7 µM
How it was run: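 Cells (2500/well) were seeded, incubated 4 hrs at 37 C, dosed with a compound series, incubated 18 hrs, loaded with CCF4 dye for 2 hrs at RT, then read for fluorescence. Data were scaled between DMSO (0%) and 10 nM T3 (100%).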

[9] = qHTS assay for small molecule antagonists of retinoid X receptor alpha signaling (AID 588546; active = well fitted inhibition curve with a large enough effect in the signal ratio, with a control signal flat, not every such curve was filed as active; the % refers to the signal ratio;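 also: cells stimulated with 9-cis-retinoic acid as agonist; % is scaled to controls: 0 for no effect and ±100 for the full control effect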); settings: HEK293T RXRa-UAS-bla, beta-lactamase ratio, antagonist mode; measured here: W530 green channel, cytotoxicity proxy
How it was run: (§1)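 Beta-lactamase reporter inhibition, read as CCF4 fluorescence ratio (ex 405, em 460/530 nm) after 2 h at RT. HEK293T UAS-bla cells, 2500/well, were stimulated with 9-cis-RA at 500 or 100 nM final alongside test compound for 18 h at 37 C.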

[10] = biological target: Retinoic acid receptor RXR-alpha (Homo sapiens) (UniProt P19793); experiment: as above; settings: HEK293T RXRa-UAS-bla, beta-lactamase ratio, antagonist mode
How it was run: as §1

[11] = biological target: Peroxisome proliferator-activated receptor alpha (Homo sapiens) (UniProt Q07869); experiment: qHTS assay for small molecule agonists of the peroxisome proliferator-activated receptor alpha (PPARalpha) signaling pathway (AID 651778); settings: PathHunter PPARalpha complementation, chemiluminescence, 6 h; max response: stronger effect = higher value; also: % of control where 0% means no effect
How it was run: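 Cells plated at 2,000/well and held overnight at 37 C, 5% CO2, then compound added by pin tool for 6 hr; after PathHunter detection reagent and 60 min at room temperature, chemiluminescence from enzyme complementation was read.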

[12] = qHTS assay for small molecule agonists of the antioxidant response element (ARE) signaling pathway measured by Nrf2-dependant transcriptional activity (AID 720636; active = well fitted curve in the direction sought with a large enough effect in the repeat runs; an effect the other way counts as inactive or inconclusive; also: % of control where 0% means no effect); settings: ARE-luc HepG2, Nrf2 luciferase reporter, 16 h; series mostly up to 92.4 µM
How it was run: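 Nrf2-dependent transcription read as ONE-Glo luciferase signal from ARE-luc HepG2 reporter cells after 16 hr compound treatment at 37 C, 5% CO2, in assay medium with 1% dialyzed FBS.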

[13] = qHTS assay for small molecule agonists of the antioxidant response element (ARE) signaling pathway measured by Nrf2-dependant transcriptional activity - cell viability counter screen (AID 720653; active = well fitted curve in the direction sought with a large enough effect in the repeat runs; an effect the other way counts as inactive or inconclusive; also: % is scaled to controls: 0 for no effect and ±100 for the full control effect); settings: ARE-bla HepG2 viability, CellTiter-Glo ATP luminescence, 16 h; max response: stronger effect = lower value
How it was run: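 ARE-bla HepG2 cells (2,000/well) rested 5 hrs at 37C/5% CO2, then exposed to compounds in DMSO for 16 hrs. Viability was read in the same wells as intracellular ATP by luminescence, 30 min at room temperature after reagent addition.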

[14] = qHTS assay for cell viability of HEK293 cells (AID 743288); settings: ATP luminescence (CellTiter-Glo), 18 h; max response: stronger effect = lower value; also: % is scaled to controls: 0 for no effect and ±100 for the full control effect; nearly all actives have a fitted effect of over 50% in size
How it was run: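 Environmental chemicals tested in qHTS format against parental HEK293 cells; 18 h treatment, 37 C; read-out ATP luminescence (CellTiter-Glo), 30 min RT development.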

[15] = qHTS assay for cell viability of the p53RE-bla HCT-116 cell line (AID 743292); settings: p53RE-bla HCT-116 viability, ATP luminescence, 16 h; series mostly up to 95 µM; also: nearly all actives have a fitted effect of over 55% in size; also: potency is read from the fitted curve at half-maximal effect
How it was run: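 ATP-based luminescent viability (CellTiter-Glo, 30 min RT) after 16 h compound treatment at 37 C of p53RE-bla HCT-116 cells, seeded at 4,000 cells/well and rested 5 h before dosing.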

[16] = qHTS assay for environmental chemicals that activate the Aryl hydrocarbon Receptor (AhR) signaling pathway (AID 651777); settings: 1A2-DRE human hepatoma cells, luciferase, 24 h; activation: stronger effect = higher value; also: % of control where 0% means no effect; nearly all actives have a fitted effect of over 15% in size
How it was run: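 Luminescence (One-Glo, 30 min, room temperature) reports AhR-driven luciferase in stably transfected human hepatoma cells bearing DRE and CYP1A2 promoter. Cells (1,200/well) were treated with compound for 24 hr at 37 C in qHTS format.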

[17] = biological target: Nuclear receptor subfamily 1 group I member 2 (Rattus norvegicus) (UniProt Q9R1A7); experiment: qHTS assay for small molecule activators of the rat pregnane X receptor (rPXR) signaling pathway (AID 651751; call rule not given here; also: 0% is about no effect); settings: rPXR reporter cells, luciferase (One-Glo), 24 h
[18] = qHTS assay for small molecule activators of the p53 signaling pathway (AID 651743; active = well fitted activation curve with a large enough effect in the signal ratio, not every such curve was filed as active; the % refers to the signal ratio; also: % of control where 0% means no effect); settings: HCT-116 p53RE-bla, beta-lactamase FRET ratio, 16 h; activation: stronger effect = higher value
How it was run: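 Cell-based beta-lactamase reporter (p53 response elements, HCT-116 background). After a 5-hour preincubation, cells received compound for 16 hours at 37 C; substrate development ran 2 hours at room temperature.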

[19] = qHTS assay for small molecule activators of the human pregnane X receptor (PXR) signaling pathway (AID 720659; call rule not given here; also: 0% is about no effect); settings: DPX-2 HepG2 CYP3A4-luciferase, 24 h; series mostly up to 92.3 µM

Retinoic acid receptor RXR-alpha (Homo sapiens), sequence (P19793 whole entry, looked up): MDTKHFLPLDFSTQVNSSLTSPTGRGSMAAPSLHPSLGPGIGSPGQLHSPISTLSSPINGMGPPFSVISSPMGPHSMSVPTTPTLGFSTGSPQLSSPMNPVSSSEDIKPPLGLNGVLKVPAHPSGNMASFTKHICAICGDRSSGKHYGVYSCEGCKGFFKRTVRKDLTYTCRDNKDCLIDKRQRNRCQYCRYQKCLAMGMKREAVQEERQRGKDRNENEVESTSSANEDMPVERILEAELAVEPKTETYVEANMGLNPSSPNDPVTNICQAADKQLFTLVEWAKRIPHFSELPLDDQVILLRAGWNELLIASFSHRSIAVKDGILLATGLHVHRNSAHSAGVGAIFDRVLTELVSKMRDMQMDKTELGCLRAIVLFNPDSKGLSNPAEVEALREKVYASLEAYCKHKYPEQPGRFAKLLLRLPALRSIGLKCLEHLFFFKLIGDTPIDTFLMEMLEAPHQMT
Nuclear receptor subfamily 1 group I member 2 (Rattus norvegicus), sequence (Q9R1A7 whole entry, looked up): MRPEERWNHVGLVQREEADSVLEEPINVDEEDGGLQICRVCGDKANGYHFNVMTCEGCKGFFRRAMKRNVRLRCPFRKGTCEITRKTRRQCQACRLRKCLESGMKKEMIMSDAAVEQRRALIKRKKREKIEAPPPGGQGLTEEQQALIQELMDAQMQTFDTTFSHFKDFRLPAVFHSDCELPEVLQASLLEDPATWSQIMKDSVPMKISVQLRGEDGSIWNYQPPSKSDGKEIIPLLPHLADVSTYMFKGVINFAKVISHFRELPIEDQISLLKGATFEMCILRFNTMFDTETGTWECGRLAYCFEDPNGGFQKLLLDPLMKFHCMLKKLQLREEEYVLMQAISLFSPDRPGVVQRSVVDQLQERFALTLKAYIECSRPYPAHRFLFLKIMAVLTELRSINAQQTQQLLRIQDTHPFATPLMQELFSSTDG
Peroxisome proliferator-activated receptor alpha (Homo sapiens), sequence (Q07869 whole entry, looked up): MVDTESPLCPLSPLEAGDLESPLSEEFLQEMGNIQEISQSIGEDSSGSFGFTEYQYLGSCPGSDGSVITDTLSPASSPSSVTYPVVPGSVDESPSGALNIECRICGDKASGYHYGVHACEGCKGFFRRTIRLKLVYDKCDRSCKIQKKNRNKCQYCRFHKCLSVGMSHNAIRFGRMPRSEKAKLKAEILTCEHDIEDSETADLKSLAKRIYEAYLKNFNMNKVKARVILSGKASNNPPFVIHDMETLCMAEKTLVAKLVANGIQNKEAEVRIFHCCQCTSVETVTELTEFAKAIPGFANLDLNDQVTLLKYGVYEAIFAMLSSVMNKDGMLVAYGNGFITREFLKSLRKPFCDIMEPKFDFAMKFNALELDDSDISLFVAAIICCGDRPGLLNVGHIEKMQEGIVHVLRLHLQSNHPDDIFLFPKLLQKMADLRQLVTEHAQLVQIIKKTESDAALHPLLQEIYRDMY
Thyroid hormone receptor beta (Homo sapiens), sequence (P10828 whole entry, looked up): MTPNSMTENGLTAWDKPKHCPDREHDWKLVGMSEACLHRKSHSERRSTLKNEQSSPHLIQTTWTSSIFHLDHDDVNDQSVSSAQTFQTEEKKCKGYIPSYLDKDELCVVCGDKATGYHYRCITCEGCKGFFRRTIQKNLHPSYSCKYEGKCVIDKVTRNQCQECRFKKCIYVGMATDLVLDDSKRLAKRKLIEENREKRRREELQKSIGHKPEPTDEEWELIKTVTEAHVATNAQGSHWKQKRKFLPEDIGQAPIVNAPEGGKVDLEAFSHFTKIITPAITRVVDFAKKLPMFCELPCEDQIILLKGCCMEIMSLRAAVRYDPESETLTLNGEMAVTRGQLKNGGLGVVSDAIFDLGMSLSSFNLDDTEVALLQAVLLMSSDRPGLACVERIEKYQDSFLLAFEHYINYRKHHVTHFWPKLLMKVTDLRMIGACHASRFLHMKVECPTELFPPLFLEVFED
Vitamin D3 receptor (Homo sapiens), sequence (P11473 whole entry, looked up): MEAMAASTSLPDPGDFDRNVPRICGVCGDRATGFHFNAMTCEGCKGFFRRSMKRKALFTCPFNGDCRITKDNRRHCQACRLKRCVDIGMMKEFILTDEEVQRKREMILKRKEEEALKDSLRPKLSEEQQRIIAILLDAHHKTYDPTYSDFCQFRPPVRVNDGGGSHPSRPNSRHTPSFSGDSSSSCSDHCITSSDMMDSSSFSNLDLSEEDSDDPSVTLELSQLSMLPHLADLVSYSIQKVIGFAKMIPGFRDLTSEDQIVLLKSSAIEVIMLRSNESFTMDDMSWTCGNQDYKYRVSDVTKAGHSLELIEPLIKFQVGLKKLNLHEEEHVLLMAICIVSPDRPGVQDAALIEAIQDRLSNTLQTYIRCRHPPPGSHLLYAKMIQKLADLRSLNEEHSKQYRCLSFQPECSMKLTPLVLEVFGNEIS
Peroxisome proliferator-activated receptor gamma (Homo sapiens), sequence (P37231 whole entry, looked up): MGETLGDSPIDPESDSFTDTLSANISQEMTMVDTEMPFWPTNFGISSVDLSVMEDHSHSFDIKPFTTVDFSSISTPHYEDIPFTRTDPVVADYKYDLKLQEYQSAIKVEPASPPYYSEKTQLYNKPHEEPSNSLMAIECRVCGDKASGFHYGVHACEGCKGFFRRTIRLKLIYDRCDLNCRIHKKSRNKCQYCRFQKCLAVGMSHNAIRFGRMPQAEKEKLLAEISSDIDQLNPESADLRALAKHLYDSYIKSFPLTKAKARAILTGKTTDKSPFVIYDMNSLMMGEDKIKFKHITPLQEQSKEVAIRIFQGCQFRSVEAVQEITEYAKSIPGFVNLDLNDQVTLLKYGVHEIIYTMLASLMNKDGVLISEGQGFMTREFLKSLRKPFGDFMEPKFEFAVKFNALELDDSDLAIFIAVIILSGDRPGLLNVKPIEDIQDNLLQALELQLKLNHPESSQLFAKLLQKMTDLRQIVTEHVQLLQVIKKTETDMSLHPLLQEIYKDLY

Structure (SMILES)	max response [1] [%]	outcome [2]	Potency [3]	Potency [4]	outcome [5]	max response [6] [%]	Potency [7]	Potency [8]	max response [9] [%]	max response [10]	max response [11]	Potency [12]	max response [13]	max response [14]	Potency [15]	activation [16]	max response [17]	activation [18]	outcome [19]
OCCOCCOCCOCCOCCO	-16.8	inactive	inactive	inactive	inactive	5.49	inactive	inactive	-8.78	0.858% (inactive)	-1.15% (inactive)	inactive	-9.49% (inactive)	-4.24% (inactive)	inactive	–	–	–	–
c1cc2ccc3ccc4ccc5cccc6c(c1)c2c3c4c56	–	–	–	–	–	–	–	25.1 µM (active)	–	–	-2.73% (inactive)	inactive	-17.1% (inactive)	-3.62% (inactive)	inactive	6.27% (inactive)	0.241% (inactive)	–	–
N#CSCSc1nc2ccccc2s1	–	–	–	–	inactive	–	–	–	–	–	-9.14% (inactive)	inactive	–	–	–	–	–	–	–
Oc1ccc(Nc2ccccc2)cc1	–	–	–	–	inactive	–	–	inactive	–	–	-0.779% (inactive)	inactive	-6.61% (inactive)	-10.5% (inactive)	inactive	-0.687% (inactive)	0.0407% (inactive)	16.3% (inactive)	inactive
Brc1ccc(Oc2ccc(Br)cc2)cc1	0.317	–	–	inactive	inactive	–	–	inactive	-2.23	3.5% (inactive)	4.27% (inactive)	inactive	-9.27% (inactive)	-10% (inactive)	inactive	–	-1.1% (inactive)	0.901% (inactive)	inactive
Clc1nc(Cl)c(Cl)c(Cl)c1Cl	31.1	inactive	inactive	–	inactive	-3.68	inactive	inactive	-0.304	-25.7% (inactive)	-3.38% (inactive)	inactive	-5.53% (inactive)	-14.3% (inactive)	inactive	-0.0238% (inactive)	-3.08% (inactive)	-0.354% (inactive)	inactive
CC[C@H]1O[C@]2(CC[C@@H]1C)C[C@@H]1C[C@@H](C/C=C(\C)C[C@@H](C)/C=C/C=C3CO[C@@H]4[C@H](O)C(C)=C[C@@H](C(=O)O1)[C@]34O)O2	–	–	22.4 µM (active)	–	–	–	–	–	–	–	–	inactive	–	–	31.6 µM (active)	-11.9% (inactive)	–	–	–
